# Measurements: ChEMBL document CHEMBL4808148, “HDAC6 screening dataset using tau-based substrate in an enzymatic assay yields selective inhibitors and activators” (2021)
# Hit rate of the full screen: of about 5,600 compounds, about 390 (7%) showed an effect of 50% or more. Shown is part of a subset that was picked to be rich in strong results.
# Columns and labels:
# [1] = target: T1, Protein deacetylase HDAC6 (Homo sapiens) (UniProt Q9UBN7); details: at 10 µM
# T1 sequence (whole entry): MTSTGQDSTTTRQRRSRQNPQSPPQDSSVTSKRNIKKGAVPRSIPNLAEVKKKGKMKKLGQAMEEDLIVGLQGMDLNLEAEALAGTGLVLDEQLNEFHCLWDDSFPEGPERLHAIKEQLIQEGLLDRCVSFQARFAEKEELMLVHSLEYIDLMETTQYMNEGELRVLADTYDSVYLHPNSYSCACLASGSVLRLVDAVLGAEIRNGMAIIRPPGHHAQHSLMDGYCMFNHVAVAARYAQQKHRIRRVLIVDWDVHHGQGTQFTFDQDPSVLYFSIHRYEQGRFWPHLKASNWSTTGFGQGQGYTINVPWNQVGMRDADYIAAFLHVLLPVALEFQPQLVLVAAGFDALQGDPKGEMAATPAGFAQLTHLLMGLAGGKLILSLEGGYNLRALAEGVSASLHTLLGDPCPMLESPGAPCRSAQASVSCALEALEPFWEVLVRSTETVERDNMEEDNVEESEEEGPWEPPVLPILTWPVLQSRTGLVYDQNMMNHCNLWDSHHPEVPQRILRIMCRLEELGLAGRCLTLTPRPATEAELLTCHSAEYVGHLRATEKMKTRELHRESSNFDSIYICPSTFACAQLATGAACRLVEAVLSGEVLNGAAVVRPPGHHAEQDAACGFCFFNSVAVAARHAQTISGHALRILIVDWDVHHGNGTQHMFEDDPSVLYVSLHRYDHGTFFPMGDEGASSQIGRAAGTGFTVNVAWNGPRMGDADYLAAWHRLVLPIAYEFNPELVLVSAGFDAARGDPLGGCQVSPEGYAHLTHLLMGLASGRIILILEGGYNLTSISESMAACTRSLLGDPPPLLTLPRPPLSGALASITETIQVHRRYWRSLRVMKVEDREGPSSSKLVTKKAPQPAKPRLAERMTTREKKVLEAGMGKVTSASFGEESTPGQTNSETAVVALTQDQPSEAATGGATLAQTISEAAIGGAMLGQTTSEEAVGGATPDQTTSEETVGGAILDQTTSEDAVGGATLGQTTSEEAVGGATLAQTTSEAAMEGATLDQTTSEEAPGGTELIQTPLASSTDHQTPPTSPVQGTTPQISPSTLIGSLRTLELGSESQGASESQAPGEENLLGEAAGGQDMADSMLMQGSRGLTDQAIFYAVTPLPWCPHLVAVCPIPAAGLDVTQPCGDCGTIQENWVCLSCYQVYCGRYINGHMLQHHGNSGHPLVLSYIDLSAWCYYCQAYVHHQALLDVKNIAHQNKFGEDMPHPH
# [2] = target: Protein deacetylase HDAC6 (Homo sapiens) (UniProt Q9UBN7); details: at 10 µM; remark: listed apart in the source
Compound,inhibition [1] [%],inhibition [2] [%]
CON(C)C(=O)[C@H](O)[C@H](Cc1ccccc1)NC(=O)c1cc2cc(Cl)ccc2[nH]1,5.68,
Cc1cc(SCc2sc(-c3ccc(C(F)(F)F)c(F)c3)nc2C)ccc1OCC(=O)O,66.5,
C[C@H](Cc1ccc2c(c1)OC(C(=O)O)(C(=O)O)O2)NC[C@H](O)c1cccc(Cl)c1,16.3,
CC(C)(CO)CCCCCCC(C)(C)CO,17.3,
Cc1cc(OCc2nc(-c3ccccc3Cl)cs2)ccc1OCC(=O)O,33.8,
Cc1ncc(C[n+]2csc(CCOP(=O)(O)OP(=O)(O)O)c2C)c(N)n1,37.8,
C[C@@H]1COC(Nc2ccc3ncnc(Nc4ccc(OCc5nccs5)c(Cl)c4)c3c2)=N1,62.5,
O[C@@](Cc1nc(CC2(C(F)(F)F)CC2)c[nH]1)(c1ccc(-n2cccn2)cc1)C(F)(F)F,-0.94,
c1ccc(OCc2ccc(CCCN3CCOCC3)cc2)cc1,45,
Nc1ccc(C(=O)OCC(O)CO)cc1 (stereo not drawn),14.1,
COc1cc2c(cc1OC(C)C)[C@H](c1ccc(Cl)cc1)N(c1ccc(N(C)C[C@H]3CC[C@H](N4CCN(C)C(=O)C4)CC3)cc1)C(=O)C2,17.5,
O=C(N[C@H]1CN2CCC1CC2)c1c[nH]c2ccsc2c1=O,10.3,
Cc1ccc(=O)n(-c2ccc(O)cc2)c1,1.55,
CCOC(=O)[C@H](CCc1ccccc1)N[C@@H](C)C(=O)N1C(=O)N(C)C[C@H]1C(=O)O,15.9,
CC(=O)OC[C@H]1O[C@@](COC(C)=O)(O[C@H]2O[C@H](COC(C)=O)[C@@H](OC(C)=O)[C@H](OC(C)=O)[C@H]2OC(C)=O)[C@@H](OC(C)=O)[C@@H]1OC(C)=O,102,
CCc1ccc(C2=CC(C)(C)Sc3ccc(C#Cc4ccc(C(=O)O)cc4)cc32)cc1,63,
O=C(CCn1cnc2c(=O)[nH]cnc21)Nc1ccc(C(=O)O)cc1,11.5,
CCC1=C[C@@H]2CN3CCc4c([nH]c5ccccc45)[C@@](C(=O)OC)(C2)[C@@H]13,2.61,
COc1cc(OC)nc(O[C@H](C(=O)O)C(OC)(c2ccccc2)c2ccccc2)n1,-2.76,
N[C@@H]1CCN(c2cccnc2)C1,18.5,
Cc1cc2sc(NC(=O)Cc3ccccc3)nc2cc1Cl,19.7,
C[C@@]1(O)[C@H](O)[C@@H](CO)O[C@H]1n1cnc2c(NC3CCCC3)nc(Cl)nc21,-7.46,
"GADOTERIDOL, CHEMBL1200593",,-7.04
COc1ccc(-n2nc3c4c([nH]cc-3c2=O)CCCCC4)cc1,40.9,
O=c1c2c[nH]c3ccccc3c-2nn1-c1ccc(Cl)cc1,97.1,

Compound,inhibition [1] [%],inhibition [2] [%]
CCc1oc2ccccc2c1C(=O)c1ccc(OCC(=O)O)cc1,-6.7,
CO[C@H]1/C=C\C=C(/C)C(=O)NC2=CC(=O)C(NCCN(C)C)=C(C[C@@H](C)C[C@H](OC)[C@H](O)[C@@H](C)/C=C(\C)[C@@H]1OC(N)=O)C2=O,6.6,
Cc1ccc(C(=O)Nc2ccc(CN3CCN(C)CC3)c(C(F)(F)F)c2)cc1C#Cc1cnc2[nH]ncc2c1,69,
Cc1ccc(C23CNCC2C3)cc1 (stereo not drawn),-3.02,
[O-][n+]1ccccc1S,22.8,
Nc1nc(OCc2ccccc2)c2nc[nH]c2n1,68.9,
CC1=C[C@H](O)CC(C)(C)[C@H]1/C=C/C(C)=C/C=C/C(C)=C/C=C/C=C(C)/C=C/C=C(C)/C=C/C1=C(C)C[C@@H](O)CC1(C)C,5.04,
CN(C)c1cccc(Oc2cnc(Nc3cccc(O)c3)nc2)c1,30.8,
N#Cc1ccc2[nH]c(O)c(-c3ccc(CN4CCOCC4)cn3)c2c1,11.3,
C[C@]12CCC(=O)C[C@@H]1CC[C@@H]1[C@@H]2CC[C@]2(C)[C@@H](O)CC[C@@H]12,6.85,
O=C([O-])[C@H]1O[C@H](O)[C@H](O)[C@@H](O)[C@@H]1O.[Na+],1.38,
Nc1nc(F)nc2c1ncn2[C@@H]1O[C@H](COP(=O)(O)O)[C@@H](O)[C@@H]1O,-4.37,
CCNC(=O)[C@@H]1CCCN1C(=O)[C@H](CCCNC(=N)N)NC(=O)[C@H](CC(C)C)NC(=O)[C@@H](C)NC(=O)[C@H](Cc1ccc(O)cc1)NC(=O)[C@H](CO)NC(=O)[C@H](Cc1c[nH]c2ccccc12)NC(=O)[C@H](Cc1cnc[nH]1)NC(=O)[C@@H]1CCC(=O)N1,41.1,
CN1CCN(Cc2ccc(Nc3ncc(Cl)c(Nc4ccccc4S(=O)(=O)N(C)C)n3)cc2)CC1,5.09,
CCn1c(=O)n(C2=C(CO)CN(CC3CCCCCCC3)CC2)c2ccccc21,-8.59,
CC(=O)Oc1c(C)cccc1C(=O)O,17,
N=C(Nc1ccccc1)Nc1ccccc1,15.5,
O=C(NCCN1CCN(c2ncccn2)CC1)C12CC3CC(CC(C3)C1)C2,-4.05,
NC(=O)CN1C=CCC(C(N)=O)=C1,-1.44,
"VANADATE ION, CHEMBL1163564",,8.48
O=C1NC(=S)NC(=O)C1C(=O)Nc1ccccc1,96.3,
CC(C)(C)C(=O)OCC(=O)[C@H]1CC[C@H]2[C@@H]3CCC4=CC(=O)CC[C@]4(C)[C@H]3CC[C@]12C,23.8,
CC(C)(C)c1[nH]cnc1/C=c1\[nH]c(=O)/c(=C/c2ccccc2)[nH]c1=O,77.4,
Nc1nc(=O)c2sc(=O)n([C@@H]3O[C@H](CO)[C@@H](O)[C@H]3O)c2[nH]1,7.72,
O=C(CO)[C@@H](O)[C@@H](O)[C@H](O)CO,3.04,

Compound,inhibition [1] [%],inhibition [2] [%]
O=C(COc1ccc(Cl)cc1)N[C@H]1CC[C@H](NC(=O)COc2ccc(Cl)cc2)CC1,-5.96,
COc1ccc(S(=O)(=O)N2CCCN(S(=O)(=O)c3ccc(OC)c(OC)c3)CC2)cc1OC,5.48,
Oc1ncc(N(CCCl)CCCl)c(O)n1,2.6,
CCOC(=O)[C@H](CCc1ccccc1)N[C@@H](C)C(=O)N1Cc2cc(OC)c(OC)cc2C[C@H]1C(=O)O,-0.68,
NC(Cc1ccc(O)cc1)C(=O)O (racemic),12.8,
O=C(Nc1ncc(SCCN2CCCC2)s1)[C@]1(c2ccc(S(=O)(=O)C3CC3)cc2)C[C@H]1C1CCCCC1,-4.35,
CC1(N2CCC(n3c([C@H]4CCCNC4)nc4ccccc43)CC2)CCCCCCC1,-2.41,
"PHENYLMERCURIC ACETATE, CHEMBL1333953",,113
O=C(O)c1cc(/N=N/c2ccc(O)c(C(=O)O)c2)ccc1O,98.2,
Cc1ccccc1N1CCN(S(=O)(=O)CC23CCC(C[C@@H]2NC(=O)[C@@H](N)CCS(C)(=O)=O)C3(C)C)CC1 (stereo partly drawn),2.99,
O=C(Nc1ccc(S(=O)(=O)C(F)(F)F)cc1)C1=CCN(c2ncccc2C(F)(F)F)CC1,8.48,
CN(C)CCCSc1ccccc1NC(=O)/C=C/c1ccccc1,97.2,
CN1C[C@@H]2CN(c3ccc(-c4ccccc4)nn3)C[C@@H]2C1,10.2,
O=C1N=C(N2CCOCC2)CN1c1ccc(Cl)cc1,8.65,
CO/N=C(\C(=O)N[C@@H]1C(=O)N2C(C(=O)O)=C(CSc3nc(C)c(CC(=O)O)s3)CS[C@H]12)c1csc(N)n1,2.2,
CC(C)(C)Nc1nc(Nc2ccc(C(N)=O)cc2)cc(N)c1C#N,26.8,
CC(C)C(=O)SCCCCC[C@H](NC(=O)OC(C)(C)C)C(=O)NC12CC3CC(CC(C3)C1)C2,52,
COc1cc(OCc2cccc(-c3ccccc3)c2C)cc(OC)c1CN1CCCC[C@H]1C(=O)O,64.2,
Nc1nccc(Oc2ccc(NC(=O)c3cn(COP(=O)(O)O)cc(-c4ccc(F)cc4)c3=O)cc2F)c1Cl,21.9,
CN1CCC(c2c[nH]c3ccc(O)cc23)CC1,5.85,
"MERBROMIN, CHEMBL3833381",,65.3
N=C1CCCN1Cc1[nH]c(=O)[nH]c(=O)c1Cl,55.5,
Cn1cncc1[C@@](N)(c1ccc(Cl)cc1)c1ccc2c(c1)c(-c1cccc(Cl)c1)cc(=O)n2C,-5.64,
CC1(C)S[C@@H]2[C@H](NC(=O)[C@H](NC(=O)N3CCNC3=O)c3ccccc3)C(=O)N2[C@H]1C(=O)O,13.9,
Nc1c(CC(=O)O)cccc1C(=O)c1ccc(Br)cc1,69.8,

Compound,inhibition [1] [%],inhibition [2] [%]
O=C(Nc1cc(C(F)(F)F)cc(C(F)(F)F)c1)c1cc(Cl)ccc1O,3.28,
CCn1cnc(C(=O)NC)c1C(=O)NC,-8.83,
NC(=S)N/N=C/c1ccncc1,22.9,
CCOC(=O)[C@@H](C)Oc1ccc(Oc2nc3ccc(Cl)cc3o2)cc1,14.5,
CCS(=O)(=O)N(Cc1cccnc1)c1cccc(-c2ccc(C#N)cc2)c1,17,
CN1CCN(c2ccc3ccccc3n2)CC1,44.6,
Cc1cc(Nc2ncnc3ccc(NC4=NC(C)(C)CO4)cc23)ccc1Oc1ccn2ncnc2c1,-3.24,
O=C(O[C@H]1[C@H](OC(=O)c2cccnc2)[C@@H](OC(=O)c2cccnc2)[C@H](OC(=O)c2cccnc2)[C@@H](OC(=O)c2cccnc2)[C@H]1OC(=O)c1cccnc1)c1cccnc1,-5.99,
O=C(O)c1ccccc1C(=O)Nc1ccc(-c2ccccc2)cc1,68,
CC(=O)O[C@]1(C(C)=O)CC[C@H]2[C@@H]3C=CC4=CC(=O)CC[C@]4(C)[C@H]3CC[C@@]21C,31.5,
N=C(NCCC[C@H](N)C(=O)O)N[N+](=O)[O-],104,
Cc1c(F)cc(C(=O)NC2CC2)cc1-c1c(F)cn2c(C(C)(C)C)nnc2c1F,-2,
"ESCIN, CHEMBL4594473",,3.89
Cc1ccc(NCCCc2ccccc2)c(N)c1,78.2,
CSCC[C@H](NC(=O)[C@H](Cc1ccccc1)NC(=O)CNC(=O)CNC(=O)[C@@H](N)Cc1ccc(O)cc1)C(=O)O,-7.67,
O=C(O)c1ccccc1NC(=O)C12CC3CC(CC(C3)C1)C2,8.92,
CCOc1c2c(c(OCC)c3ccccc13)C(=O)N(c1ccc(CC(=O)NS(=O)(=O)c3ccccc3)cc1)C2,3.49,
CN1CC[C@@H](NC(=O)Nc2ccc(C#N)cc2)C[C@@H]1c1nc2ccccc2[nH]1,-9.46,
CC(C)(C)C(=O)NCCCC(=O)O,0.18,
COc1cc(C(=O)c2c(C)oc3c(O)c(OC)ccc23)cc(OC)c1OC,31.9,
Nc1nc(Nc2ccc3c(c2)CC[C@@H](N2CCCC2)CC3)nn1-c1cc2c(nn1)-c1ccccc1CCC2,2.38,
CC1(C)OC(=O)C(OCC2CC2)=C1c1ccc(S(C)(=O)=O)cc1,-6.89,
CC(C)C(=O)OCC(=O)[C@@]12O[C@H](C3CCCCC3)O[C@@H]1C[C@H]1[C@@H]3CCC4=CC(=O)C=C[C@]4(C)[C@H]3[C@@H](O)C[C@@]12C,7.25,
